Assay results from PubChem BioAssay (EPA / NIEHS).
Activity calls are given as the source filed them. Rule for the calls: active = hit-call score of the fitted dose curve at least 0.9, where 1 is the maximum; inactive = score below 0.9.

Assays:
Conditions in all cases: mRNA level, 48 h; actives raise or lower the signal
[1] = read-out: Cytochrome P450 4A22 (Homo sapiens) (UniProt Q5TCH4); assay: LTEA_HepaRG_CYP4A22: Life Technologies and Expression Analysis (LTEA) Assay for Cytochrome P450 4A22 (CYP4A22) using HepaRG (AID 2283495)
Summary of the method: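 HepaRG, 48 h post-plating -> serum-free induction medium; dosed 48 h, duplicate, 8 conc. (100 uM top, half-log), 0.5% DMSO. Readout: CYP4A22 mRNA by qRT-PCR, ACTB/GAPDH/POLR2A normalization; gain/loss fit relative to DMSO.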

[2] = read-out: Cytochrome P450 7A1 (Homo sapiens) (UniProt P22680); assay: LTEA_HepaRG_CYP7A1: Life Technologies and Expression Analysis (LTEA) Assay for Cytochrome P450 7A1 (CYP7A1) using HepaRG (AID 2283496)
Summary of the method: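 Using 0.5% DMSO as vehicle and baseline, chemicals were tested in duplicate over an 8-point range from 100 uM on HepaRG cells for 48 h; qRT-PCR signals were normalised to ACTB, GAPDH and POLR2A.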

[3] = read-out: Glutathione S-Transferase (GSTA2), GSTA2 (gene 2939); assay: LTEA_HepaRG_GSTA2: Life Technologies and Expression Analysis (LTEA) Assay for Glutathione S-Transferase (GSTA2) using HepaRG (AID 2283497)
Summary of the method: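 qRT-PCR readout of GSTA2 transcript, normalized to three housekeeping genes, fitted bidirectionally against 0.5% DMSO baseline. Differentiated HepaRG cells received compound for 48 h at 8 concentrations (top 100 uM, half-log steps).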

[4] = read-out: Glutamate-cysteine ligase catalytic (GCLC), GCLC (gene 2729); assay: LTEA_HepaRG_GCLC: Life Technologies and Expression Analysis (LTEA) Assay for Glutamate-cysteine ligase catalytic (GCLC) using HepaRG (AID 2283498)
Summary of the method: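 HepaRG, 48 h exposure, 8-pt half-log series from 100 uM, 0.5% DMSO vehicle; TaqMan qRT-PCR for GCLC mRNA, housekeeping-normalized; bidirectional curve fit vs DMSO baseline.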

[5] = read-out: growth arrest and DNA damage 45 (GADD45G), GADD45G (gene 10912); assay: LTEA_HepaRG_GADD45G: Life Technologies and Expression Analysis (LTEA) Assay for growth arrest and DNA damage 45 (GADD45G) using HepaRG (AID 2283499)
Summary of the method: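 HepaRG, 48 h exposure, top 100 uM, half-log 8-point series, 0.5% DMSO vehicle, duplicates. Readout: GADD45G transcript by qRT-PCR (Fluidigm array), housekeeping-normalised (ACTB/GAPDH/POLR2A). Bidirectional curve fit vs DMSO baseline.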

[6] = read-out: Glutamate-cysteine ligase regulatory (GCLM), GCLM (gene 2730); assay: LTEA_HepaRG_GCLM: Life Technologies and Expression Analysis (LTEA) Assay for Glutamate-cysteine ligase regulatory (GCLM) using HepaRG (AID 2283500)
Summary of the method: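 HepaRG, 48 h dosing, 100 uM top, half-log x8, 0.5% DMSO vehicle. Readout: GCLM mRNA by TaqMan qRT-PCR, housekeeping-normalized (ACTB/GAPDH/POLR2A). Curves fit bidirectionally vs DMSO baseline.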

[7] = read-out: Glutathione S-transferase M3 (GSTM3), GSTM3 (gene 2947); assay: LTEA_HepaRG_GSTM3: Life Technologies and Expression Analysis (LTEA) Assay for Glutathione S-transferase M3 (GSTM3) using HepaRG (AID 2283501)
Summary of the method: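 qRT-PCR read-out of GSTM3 transcript, normalized to three housekeeping genes, from human HepaRG cells after 48 h chemical exposure. Eight-point half-log series, top 100 uM, 0.5% DMSO vehicle; gain or loss fitted relative to DMSO baseline.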

[8] = read-out: Heat shock 70 kDa protein 1 (HSPA1A), gene 3303; assay: LTEA_HepaRG_HSPA1A: Life Technologies and Expression Analysis (LTEA) Assay for Heat shock 70 kDa protein 1 (HSPA1A) using HepaRG (AID 2283502)
Summary of the method: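 HepaRG, 48 h exposure, 8-pt half-log CRC from 100 uM in 0.5% DMSO, duplicates. Readout: TaqMan qRT-PCR of HSPA1A mRNA, housekeeping-normalized (ACTB/GAPDH/POLR2A). Bidirectional fit vs 0.5% DMSO baseline.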

[9] = read-out: 3-Hydroxy-3-Methylglutaryl-CoA Synthase 2 (HMGCS2), HMGCS2 (gene 3158); assay: LTEA_HepaRG_HMGCS2: Life Technologies and Expression Analysis (LTEA) Assay for 3-Hydroxy-3-Methylglutaryl-CoA Synthase 2 (HMGCS2) using HepaRG (AID 2283504)
Summary of the method: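 qRT-PCR read-out of HMGCS2 transcript, normalised to three housekeeping genes, in HepaRG cells after 48 h chemical exposure. Eight-point curves from 100 uM, half-log dilutions, 0.5% DMSO vehicle; gain or loss fitted relative to DMSO baseline.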

HGF (gene 3082) = assay: LTEA_HepaRG_HGF: Life Technologies and Expression Analysis (LTEA) Assay for Hepatocyte Growth Facto (HGF) using HepaRG (AID 2283505)
Summary of the method: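 HepaRG, 48 h dosing, 8-pt half-log series from 100 uM in 0.5% DMSO, duplicates. Readout: TaqMan qRT-PCR of HGF mRNA, housekeeping-normalized; bidirectional curve fit vs DMSO baseline.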

[10] = read-out: Insulin Like Growth Factor 1 (IGF1), IGF1 (gene 3479); assay: LTEA_HepaRG_IGF1: Life Technologies and Expression Analysis (LTEA) Assay for Insulin Like Growth Factor 1 (IGF1) using HepaRG (AID 2283506)
Summary of the method: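 qRT-PCR readout of IGF1 mRNA, normalized to three housekeeping genes, after 48 h chemical exposure of HepaRG cells. Concentrations: 8-point half-log series, top 100 uM, 0.5% DMSO vehicle. Gain or loss fitted against DMSO baseline.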

[11] = read-out: Intercellular Adhesion Molecule 1 (ICAM1), ICAM1 (gene 3383); assay: LTEA_HepaRG_ICAM1: Life Technologies and Expression Analysis (LTEA) Assay for Intercellular Adhesion Molecule 1 (ICAM1) using HepaRG (AID 2283507)
Summary of the method: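 HepaRG, 48 h exposure, 8-pt half-log series from 100 uM, 0.5% DMSO vehicle, duplicates. Readout: TaqMan qRT-PCR mRNA, housekeeping-normalized (ACTB/GAPDH/POLR2A). Bidirectional curve fit vs DMSO baseline.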

[12] = read-out: Interleukin 6 (IL6), IL6 (gene 3569); assay: LTEA_HepaRG_IL6: Life Technologies and Expression Analysis (LTEA) Assay for Interleukin 6 (IL6) using HepaRG (AID 2283509)
Summary of the method: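 qRT-PCR read-out of IL6 transcript, normalized to three housekeeping genes, after 48 h chemical exposure of HepaRG cells; 8-point half-log series, top 100 uM, 0.5% DMSO vehicle. Bidirectional curve fitting against DMSO baseline.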

[13] = read-out: Interleukin 6 Receptor (IL6R), IL6R (gene 3570); assay: LTEA_HepaRG_IL6R: Life Technologies and Expression Analysis (LTEA) Assay for Interleukin 6 Receptor (IL6R) using HepaRG (AID 2283510);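 for AC50: differentiated human HepaRG liver cells in serum-free induction medium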
Summary of the method: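 HepaRG, 48 h exposure, 8-pt half-log series, top 100 uM, 0.5% DMSO vehicle, duplicates. Read-out: TaqMan qRT-PCR of IL6R transcript, housekeeping-gene normalized. Gain or loss fitted relative to DMSO baseline.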

[14] = read-out: Potassium channel subfamily K member 1 (KCNK1), KCNK1 (gene 3775); assay: LTEA_HepaRG_KCNK1: Life Technologies and Expression Analysis (LTEA) Assay for Potassium channel subfamily K member 1 (KCNK1) using HepaRG (AID 2283511)
Summary of the method: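 HepaRG, 48 h exposure, 8-pt half-log series top 100 uM, 0.5% DMSO vehicle, duplicates. Readout: KCNK1 transcript by qRT-PCR (Fluidigm array), housekeeping-normalized; bidirectional curve fit relative to DMSO baseline.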

[15] = read-out: Keratin 19 (KRT19), KRT19 (gene 3880); assay: LTEA_HepaRG_KRT19: Life Technologies and Expression Analysis (LTEA) Assay for Keratin 19 (KRT19) using HepaRG (AID 2283512)
Summary of the method: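 HepaRG, 48 h chemical exposure, 8-pt half-log CRC from 100 uM, 0.5% DMSO vehicle, duplicates. Readout: TaqMan qRT-PCR of KRT19 mRNA, housekeeping-normalized (ACTB/GAPDH/POLR2A). Bidirectional fit vs DMSO baseline.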

[16] = read-out: JUN Transcription Factor, JUN (gene 3725); assay: LTEA_HepaRG_JUN: Life Technologies and Expression Analysis (LTEA) Assay for JUN Transcription Factor using HepaRG (AID 2283513)
Summary of the method: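 HepaRG, 48 h exposure, 8-pt half-log series top 100 uM, 0.5% DMSO, duplicate. JUN mRNA by qRT-PCR (Fluidigm), housekeeping-normalized (ACTB/GAPDH/POLR2A); bidirectional curve fit vs DMSO baseline.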

[17] = read-out: Lipase C (LIPC), LIPC (gene 3990); assay: LTEA_HepaRG_LIPC: Life Technologies and Expression Analysis (LTEA) Assay for Lipase C (LIPC) using HepaRG (AID 2283514)
Summary of the method: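 HepaRG, 48 h exposure, 8-pt half-log series from 100 uM in 0.5% DMSO, duplicates. Readout: LIPC mRNA by Fluidigm qRT-PCR, housekeeping-normalized (ACTB/GAPDH/POLR2A). Gain or loss fitted bidirectionally against DMSO baseline.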

[18] = read-out: Hypoxia-inducible factor 1-alpha (Homo sapiens) (UniProt Q16665); assay: LTEA_HepaRG_HIF1A: Life Technologies and Expression Analysis (LTEA) Assay for Hypoxia-inducible factor 1 (HIF1A) Trancription factor using HepaRG (AID 2283503)
Summary of the method: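 Gain- or loss-of-signal HIF1A mRNA changes are fitted against a DMSO baseline. HepaRG cultures receive eight concentrations, highest 100 uM, for 48 h in serum-free induction medium with 0.5% DMSO.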

Sequence of Hypoxia-inducible factor 1-alpha (Homo sapiens) (Q16665 whole entry, looked up): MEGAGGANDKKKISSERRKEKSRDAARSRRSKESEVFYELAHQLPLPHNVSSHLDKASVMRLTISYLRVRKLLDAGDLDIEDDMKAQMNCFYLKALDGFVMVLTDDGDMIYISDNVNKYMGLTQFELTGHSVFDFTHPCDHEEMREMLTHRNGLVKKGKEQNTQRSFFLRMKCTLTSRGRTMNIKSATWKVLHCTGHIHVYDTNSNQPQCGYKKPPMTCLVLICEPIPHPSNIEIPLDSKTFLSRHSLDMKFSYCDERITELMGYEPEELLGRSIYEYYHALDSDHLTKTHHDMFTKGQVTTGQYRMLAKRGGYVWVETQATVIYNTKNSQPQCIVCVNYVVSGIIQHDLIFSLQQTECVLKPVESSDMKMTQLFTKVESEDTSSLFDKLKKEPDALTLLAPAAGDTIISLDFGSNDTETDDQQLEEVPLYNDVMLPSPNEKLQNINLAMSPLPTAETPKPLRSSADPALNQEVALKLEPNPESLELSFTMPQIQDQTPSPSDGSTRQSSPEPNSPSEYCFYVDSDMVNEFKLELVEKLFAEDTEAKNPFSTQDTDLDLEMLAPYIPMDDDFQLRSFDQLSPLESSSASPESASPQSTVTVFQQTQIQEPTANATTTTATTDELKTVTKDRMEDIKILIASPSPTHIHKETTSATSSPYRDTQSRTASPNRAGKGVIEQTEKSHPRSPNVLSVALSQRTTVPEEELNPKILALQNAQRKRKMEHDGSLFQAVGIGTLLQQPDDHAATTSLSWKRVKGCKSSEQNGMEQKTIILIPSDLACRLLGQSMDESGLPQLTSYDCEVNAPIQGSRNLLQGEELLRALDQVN

For `O=C(Nc1ccc([N+](=O)[O-])cc1Cl)c1cc(Cl)ccc1O`, the AC50 [1] was 14.2 µM (active), the AC50 [2] was 13.6 µM (active) and the AC50 [3] was 2.84 µM (active). The AC50 [4] was 4.26 µM (active), the outcome [5] was “inactive” and the outcome [6] was “inactive”. For the same compound, the AC50 [7] was 25 µM (active), the outcome [8] was “inactive” and the AC50 [9] was 2.59 µM (active). The AC50 (HGF (gene 3082)) was 2.98 µM (active), the AC50 [10] was 3.59 µM (active) and the AC50 [11] was 6.3 µM (active). For the same compound, the AC50 [12] was 3.29 µM (active), the AC50 [13] was 2.13 µM (active) and the AC50 [14] was 4.02 µM (active). For the same compound, the AC50 [15] was 1.48 µM (active), the AC50 [16] was 2.42 µM (active) and the AC50 [17] was 4.31 µM (active).

For `CCOC(=O)NCCOc1ccc(Oc2ccccc2)cc1`, the AC50 [1] was 83.2 µM (active), the AC50 [2] was 83.9 µM (active) and the AC50 [3] was 88.5 µM (active). For the same compound, the outcome [4] was “inactive”, the AC50 [5] was 73.5 µM (active) and the AC50 [6] was 82.4 µM (active). For the same compound, the outcome [7] was “inactive”, the outcome [8] was “inactive” and the outcome [18] was “inactive”. The AC50 [9] was 77.1 µM (active), the outcome (HGF (gene 3082)) was “inactive” and the AC50 [10] was 89.5 µM (active). For the same compound, the outcome [11] was “inactive”, the AC50 [12] was 77.9 µM (active) and the AC50 [13] was 20.7 µM (active). The outcome [14] was “inactive”, the AC50 [15] was 89.8 µM (active) and the outcome [16] was “inactive”. The AC50 [17] was 89 µM (active).

For `COc1c(Cl)ccc(Cl)c1C(=O)O`, the outcome [3] was “inactive”, the outcome [4] was “inactive” and the outcome [5] was “inactive”. For the same compound, the outcome [6] was “inactive”, the outcome [7] was “inactive” and the outcome [8] was “inactive”. The outcome [18] was “inactive”, the outcome [9] was “inactive” and the outcome (HGF (gene 3082)) was “inactive”. For the same compound, the outcome [10] was “inactive”, the outcome [11] was “inactive” and the outcome [12] was “inactive”. For the same compound, the outcome [13] was “inactive”, the outcome [14] was “inactive” and the outcome [15] was “inactive”. For the same compound, the outcome [16] was “inactive” and the outcome [17] was “inactive”.

In the case of `N[C@@H](Cc1cc(I)c(Oc2ccc(O)c(I)c2)c(I)c1)C(=O)O`, the AC50 [1] is reported as 0.00445 µM (active), the AC50 [2] is reported as 40 µM (active) and the AC50 [3] is reported as 58.3 µM (active). The AC50 [4] was 40 µM (active), the outcome [5] was “inactive” and the outcome [6] was “inactive”. For the same compound, the AC50 [7] was 0.613 µM (active), the outcome [8] was “inactive” and the AC50 [18] was 0.00253 µM (active). The AC50 [9] was 0.00253 µM (active), the outcome (HGF (gene 3082)) was “inactive” and the outcome [10] was “inactive”. The AC50 [11] was 40 µM (active), the outcome [12] was “inactive” and the AC50 [13] was 40 µM (active). For the same compound, the outcome [14] was “inactive”, the AC50 [15] was 0.0152 µM (active) and the outcome [16] was “inactive”. The AC50 [17] was 72.3 µM (active).
